ATG4B inhibitor = ATG4B (human) cysteine protease inhibition. ATG4B cleavage of LC3-PLA2, NBD-HPC fluorescence, 1 h. inhibition, % at 8.33 µM. 340,000 compounds, 0.51% hits. AID 504462; in the data active = inhibition above about 40%
PREPL inhibitor = human PREPL enzyme inhibition; Q4J6C6; recombinant PREPL, fluorescence polarization activity-based probe; inhibition, % at 5.96 µM; 320,000 compounds, 0.68% hits; in the data active = inhibition above about 43%;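 note: 0% = enzyme with DMSO and 100% = wells lacking enzyme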
Target sequence (Q4J6C6 whole entry, looked up): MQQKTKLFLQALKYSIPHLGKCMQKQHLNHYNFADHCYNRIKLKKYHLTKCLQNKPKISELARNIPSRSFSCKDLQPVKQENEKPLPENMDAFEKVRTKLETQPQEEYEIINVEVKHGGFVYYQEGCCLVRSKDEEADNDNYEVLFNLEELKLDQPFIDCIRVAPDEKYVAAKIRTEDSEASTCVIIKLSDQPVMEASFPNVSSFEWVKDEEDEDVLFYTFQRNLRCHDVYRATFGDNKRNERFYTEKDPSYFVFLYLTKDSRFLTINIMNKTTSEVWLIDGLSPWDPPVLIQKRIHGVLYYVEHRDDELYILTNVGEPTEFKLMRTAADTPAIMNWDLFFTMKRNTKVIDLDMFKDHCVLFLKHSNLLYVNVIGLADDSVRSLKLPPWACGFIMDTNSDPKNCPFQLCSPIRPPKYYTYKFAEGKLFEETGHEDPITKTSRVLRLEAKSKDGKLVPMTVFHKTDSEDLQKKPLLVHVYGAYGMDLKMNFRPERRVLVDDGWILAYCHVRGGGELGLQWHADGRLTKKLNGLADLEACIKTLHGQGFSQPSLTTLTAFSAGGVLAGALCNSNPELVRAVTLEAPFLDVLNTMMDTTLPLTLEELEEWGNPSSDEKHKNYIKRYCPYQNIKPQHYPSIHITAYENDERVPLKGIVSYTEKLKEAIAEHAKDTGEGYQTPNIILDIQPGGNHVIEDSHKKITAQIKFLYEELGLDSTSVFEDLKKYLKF
MEKK3 PB1 HTS = MEKK3-MEK5 PB1 interaction, increase or decrease | Q99759 | bead-based flow cytometry, Alexa488-MEK5 binding to MEKK3; actives lie on both sides; 0 = blocked by unlabeled MEK5, 100 = vehicle | binding response (% of control), % at 10 µM | 290,000 compounds, 1.4% hits | AID 1529;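 active = binding response more than 3 SD above or below the average of its plate-row segment, actives on both sides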;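 note: Alexa488 bead fluorescence after subtracting the streptavidin-only scavenger bead signal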
MEKK2 mut-MEK5 = signal of MEK5 binding to mutant human MEKK2 PB1 domain; 290,000 compounds, 0.35% hits; percent response, % at 10 µM; AID 1530; bead flow cytometry, Alexa488-MEK5 binding to MEKK2 mutant; in the data active = percent response above about 24%, passing the limit was not always enough
UBC13 inh = human UBC13 polyubiquitination inhibition | P61088 | UBC13 polyubiquitin chain formation, TR-FRET | inhibition, % at 20 µM | 330,000 compounds, 0.47% hits | AID 485273; in the data active = inhibition above about 45%, passing the limit was not always enough
MEKK2 WT-MEK5 = raises or lowers MEK5 binding to wildtype human MEKK2 PB1 domain; Q9Y2U5; binding response (% of control), % at 10 µM; 290,000 compounds, 1.1% hits; bead flow cytometry, Alexa488-MEK5 binding to MEKK2 WT; actives lie on both sides; in the data active = binding response below about 67% or above about 130%
MEKK2wt confirm = raises or lowers MEK5 binding to wildtype human MEKK2, retest | shares compounds with MEKK3 PB1 HTS | AID 1892 | bead flow cytometry, Alexa488-MEK5 binding to MEKK2 WT; actives lie on both sides | 5,900 compounds, 2.4% hits | binding response (% of control), % at 10 µM; in the data active = binding response below about 16% or above about 210%; inactive = in between
MEKK2mut confirm = signal of MEK5 binding to mutant human MEKK2, retest. shares compounds with MEKK3 PB1 HTS. bead flow cytometry, Alexa488-MEK5 binding to MEKK2 mutant. percent response, % at 10 µM. 5,900 compounds, 2% hits. AID 1893; in the data active = percent response mostly above about 71%, no sharp cut-off; inactive = mostly below about 38%;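 note: higher means compound restores mutant binding toward wildtype level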
MEKK3-MEK5 inh = MEKK3-MEK5 PB1 inhibition, single concentration confirmation. shares compounds with MEKK3 PB1 HTS. bead flow cytometry, Alexa488-MEK5 binding to MEKK3; hits give low values. binding response (% of control), % at 10 µM. 5,900 compounds, 1.8% hits. AID 1894;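 active = binding response below 72% of control, or above a set upper limit, though filed actives all read lower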;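 note: 100% = DMSO only wells and 0% = binding blocked by excess unlabeled MEK5; lower values mean stronger disruption of MEK5 binding to MEKK3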
The depositor's hits bear a star; . = no result shown; [ ] = remark or other dose. A selection: hits, their analogues and other compounds. The true share with any hit is near 3.1%.

SMILES	ATG4B inhibitor	PREPL inhibitor	MEKK3 PB1 HTS	MEKK2 mut-MEK5	UBC13 inh	MEKK2 WT-MEK5	MEKK2wt confirm	MEKK2mut confirm	MEKK3-MEK5 inh
Cc1nnc(SCC(=O)Nc2ccc([N+](=O)[O-])cc2)n1C	4	-2	99	-2	-4	105	.	.	.
CC(=O)Nc1ccc(N=Cc2c(O)c(C(=O)Nc3ccccc3)cc3ccccc23)cc1	30	5	76	20	-96	10*[inhibitor]	87	-10	101
Cc1cccc(/C=N/N(CCO)C2=NS(=O)(=O)c3ccccc32)c1	-13	-15	138*	1	-11	117	107	11	103
CC(OC(=O)c1ccc(Cl)nc1)C(=O)N1CCc2ccccc21 (stereo not given)	3	10	.	.	-5	.	.	.	.
CC(=O)c1ccc(NC(=O)C2CCCO2)cc1 (stereo not given)	0	-10	107	3	-11	108	.	.	.
O=C(NCCCN1CCOCC1)c1ccc2c(c1)N(Cc1ccccc1)C(=O)c1ccccc1S2	2	0	101	5	7	111	.	.	.
O=S(=O)(N/N=C\c1cn(-c2ccccc2)nc1-c1ccccc1)c1ccccc1	-18	5	126*	11	4	119	103	-1	108
Cc1ccc2sc(N(CCCN(C)C)C(=O)CN3C(=O)c4ccccc4C3=O)nc2c1C	-8	33	106	33	25	150*	132	13	101
Cc1nc2nc(SCc3ccccc3)[nH]n2c(=O)c1CCC(C)C	5	9	107	9	2	110	.	.	.
Cc1cccc(NC(=O)CN2CCN(CC(=O)Nc3cccc(C)c3)CC2)c1	-11	-9	82*[inhibitor]	-10	0	91	109	1	105
CC(C)c1ccc(OCCCCCN2CCOCC2)cc1	0	22	104	11	7	110	.	.	.
Brc1cccc(Nc2nc(-c3cccnc3)cs2)c1	-1	24	109	1	-2	108	.	.	.
NC(=O)NCc1cccc(Cl)c1	4	-2	99	5	3	105	.	.	.
CCCN(CC(=O)Nc1ccccc1C)C(=O)c1ccc(S(=O)(=O)N2CCC(C)CC2)cc1	5	.	.	.	2	.	.	.	.
CCC(C(=O)NC(C)(C)C)N(Cc1cccs1)C(=O)CNS(=O)(=O)c1ccccc1 (stereo not given)	-12	17	132*	29	-14	118	97	-8	100
Brc1ccc2[nH]c3c(NCc4ccccn4)ncnc3c2c1	17	22	90	-15	29	92	.	.	.
[O-]/C(=C(\C(=S)NCc1ccccc1)[n+]1ccccc1)c1ccc(Cl)s1	-4	16	74*[inhibitor]	-3	-13	81	102	-3	102
CCN1CCN(Cc2ccc(NC(=O)c3cc(NC(=O)c4cc5cccc(OC)c5o4)cc(OC)c3)cc2C(F)(F)F)CC1	-15	-23	124*	158*	40	148*	251*	93*	111
Oc1ccc(N=Nc2ccccc2)o1	-2	5	102	2	2	104	.	.	.
OCCCCNCc1cc(Br)ccc1OCc1ccccc1F	4	-39	103	24	3	148*	157	32	109
CCOCC(=O)Nc1ccc(C)c(Cl)c1	-2	8	77*[inhibitor]	-6	0	85	104	7	103
CC(=O)Nc1ccc(NC(=O)C(C)OC(=O)C2CCCCC2)cc1 (stereo not given)	0	-1	.	.	8	.	.	.	.
N#CCCN(Cc1ccccc1)C(=O)Nc1ccc(F)cc1	4	1	83	-28	-1	87	.	.	.
C[C@H](CO)N1C[C@H](C)[C@@H](CN(C)C(=O)Nc2ccc3c(c2)OCO3)Oc2c(NC(=O)Nc3ccc4c(c3)OCO4)cccc2C1=O	-18	14	.	.	9	.	.	.	.
c1ccc(CN2CCC(Nc3nc(-c4cccnc4)nc4ccccc34)CC2)cc1	5	-53	102	16	-2	144*	137	12	98
SMILES	ATG4B inhibitor	PREPL inhibitor	MEKK3 PB1 HTS	MEKK2 mut-MEK5	UBC13 inh	MEKK2 WT-MEK5	MEKK2wt confirm	MEKK2mut confirm	MEKK3-MEK5 inh
O=C(O)c1ccc(COc2ccccc2Cl)cc1	-5	11	102	2	-14	104	.	.	.
C/C(=N\OCC(=O)N/N=C/c1ccc(C)cc1O)c1cccs1	-13	-7	124*	7	-13	120	109	7	108
COC(=O)CCCC1=CC2=CC(=O)C(C)(OC(=O)c3cccs3)C(=O)C2=CN1C1CC1 (stereo not given)	1	7	122	4	-54	142*	100	-2	103
CC(C)(CS(=O)(=O)[O-])NC(=O)CC[N+](C)(C)CCO	-10	0	65*[inhibitor]	-35	-30	95	103	-31	86
Cc1ccc(-c2c[n+](CC(=O)Nc3c(C)cccc3C)c3n2CCC3)cc1	-7	-22	108	27	0	110	.	.	.
CC(=O)Nc1ccc(-c2nc3c(C)cccc3[nH]2)cc1	-10	0	3.0*[inhibitor]	-14	4	3.0*[inhibitor]	114	6	104
Cc1cccc(CC(C)NC(=O)c2oc3c(F)cccc3c2C)n1 (stereo not given)	7	-1	93	-2	-3	102	.	.	.
CCN(Cc1ccccc1)C(=O)c1[nH]c2ccc(OC)cc2c1C	4	.	97	-3	5	97	.	.	.
COCCSc1nc(N)c2c3c(sc2n1)CN(C)CC3	-1	13	104	20	0	103	.	.	.
COc1ccc(Nc2nc(-c3cccc([N+](=O)[O-])c3)nc3ccccc23)cc1	28	28	126	3	-4	141*	107	-1	102
COC(=O)CCC(=O)OC1(C)C(=O)C=C2C=C(C3CC3)N(C(CO)CO)C=C2C1=O (stereo not given)	0	3	124	3	-80	151*	104	2	101
O=C(NC(=S)NCc1cccnc1)c1ccccc1[N+](=O)[O-]	-6	5	2.0*[inhibitor]	-6	0	2.0*[inhibitor]	91	-6	96
c1ccc(CSc2ccc(-c3cccs3)nn2)cc1	11	13	129*	1	6	106	94	-1	92
Cc1ccc(NC(=O)CCC(=O)OCC(=O)c2ccc(Oc3ccc([N+](=O)[O-])cc3)cc2)cc1	-4	5	144*	0	-34	108	101	1	104

High-throughput results (PubChem BioAssay)
